A selection: hits, their analogues and other compounds. The true share with any hit is near 2.4%.
CRFR2-BP antag: antagonists of CRF-BP/CRF-R2 complex, primary screen, cell-based, HEK293, calcium dye fluorescence, uHTS | inhibition, % at 11.8 µM | CRF-induced calcium fluorescence | hit rate 0.59% among 350,000;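 active = inhibition of the ligand-induced calcium signal above about 50% at the single tested concentration, limit read from the data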
RTF Ca sens inh: cardiac RTF calcium sensitivity inhibitors, primary screen, biochemical, IANBD-TnC fluorescence, EC70 calcium | inhibition, % at 7.15 µM | Troponin I, cardiac muscle (Homo sapiens) + Troponin T, cardiac muscle (Homo sapiens) + … | IANBD-labeled cardiac RTF, Ca2+ fluorescence | AID 493244, 2011 | hit rate 0.12% among 340,000;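 active = inhibition above the mean inhibition of all tested compounds plus 3 SD, cut at about 17% in these data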;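 note: assay run at fixed EC70 calcium of 1.6 mM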
cardiac RTF act: cardiac RTF calcium sensitivity activators, primary screen, biochemical, IANBD-TnC fluorescence, EC20 calcium; Troponin I, cardiac muscle (Homo sapiens) + Troponin T, cardiac muscle (Homo sapiens) + …; IANBD-labeled TnC RTF fluorescence at EC20 calcium; 0% EC20 calcium, 100% full calcium; activation, % at 7.2 µM; hit rate 0.24% among 340,000;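 active = activation above the mean over all tested compounds plus 3 SD, cut at about 30% in these data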;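 note: rise in fluorescence read as greater calcium sensitivity of cardiac thin filaments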
ANO1 block: TMEM16A chloride channel inhibitors, primary screen, cell-based, HTS; Anoctamin-1 (Mus musculus), Q8BHY3; HEK293 TMEM16A/YFP iodide influx fluorescence, ionomycin; normalized B-score (activity score, 25-100; higher = stronger inhibition) at 10 µM; hit rate 1.2% among 310,000; AID 588511, 2011;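 active = ratio plate-corrected score three or more library SD toward inhibition, starting fluorescence score within five deviations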;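 note: score derived from kinetic fluorescence span divided by baseline fluorescence per well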
CRFR2-BP ag: agonists of CRF-BP/CRF-R2 complex, primary screen, cell-based, HEK293, calcium dye fluorescence, uHTS; CRF-binding protein / CRF receptor 2 complex (human); calcium dye fluorescence (FLIPR); percent of saturating CRF peptide response; activation, % at 13.2 µM; hit rate 0.46% among 350,000; AID 588473, 2011;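 active = activation of at least 50%, plus an integration ratio under a set limit after plate pattern correction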
ANO1 activ: TMEM16A chloride channel activators or potentiators, primary screen, cell-based, HTS. Anoctamin-1 (Mus musculus), Q8BHY3. HEK293 TMEM16A/YFP-H148Q/I152L, iodide quench fluorescence; hits give low values. B-score at 10 µM. hit rate 0.3% among 340,000;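 active = fluorescence-ratio B-score plate-corrected deviation score at least 3 library SD below zero, with starting fluorescence score within 5 deviations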;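 note: channel opened by trigger with iodide after compound preincubation; score built on the fluorescence ratio of max minus min over baseline; more negative score means more quench and so TMEM16A activation or potentiation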
TMEM16A reconf: TMEM16A chloride channel inhibitors, confirmation, cell-based, re-confirmation | shares compounds with ANO1 block | HEK293 TMEM16A/YFP-H148Q, iodide quench fluorescence; ionomycin added to raise cell calcium | inhibition, % at 10 µM | hit rate 39% among 2,300;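 active = mean duplicate percent inhibition, scaled so buffer wells are 0 and the reference blocker 100, over three buffer SD above buffer mean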
HEK293 Ca mobil: calcium mobilization in TMEM16A/YFP HEK293 cells, confirmation, counter-screen for TMEM16A inhibitor project; shares compounds with ANO1 block; Fluo4 calcium mobilization; calcium response (% of ionomycin), % at 10 µM; hit rate 2% among 2,300; AID 652231, 2013;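 active = duplicate-averaged calcium signal over 20% of the ionomycin maximum, relative to buffer baseline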;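 note: each well's signal is peak minus trough fluorescence divided by its pre-addition baseline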
YFP-HEK293 quench: iodide YFP quench changes in parental YFP-HEK293, counter-screen for TMEM16A inhibitor project, cell-based; 2,300 tested, under 10 active; ionomycin; YFP ratio F(max-min)/F0 at 10 µM; shares compounds with ANO1 block;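 active = yellow fluorescent protein signal ratio exceeding the buffer control mean by over 5 SD of those controls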;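 note: ratio is mean of duplicate wells from kinetic YFP trace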
ClC-1 inh: ClC-1 chloride channel inhibition, selectivity assay for TMEM16A inhibitor project, cell-based, voltage-dependent ClC-1 | shares compounds with ANO1 block | CHO ClC-1-YFP, iodide influx fluorescence quench; iodide control reads 0, buffer control 100 | ratio percent, % at 10 µM | 2,300 tested, under 10 active;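 active = duplicate-mean ratio percent above the mean of iodide-only control wells, which defines zero, plus 5 of their SD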;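 note: higher percent means stronger block of ClC-1 iodide influx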
Of the large screens only hits and unclear results are named; the others gave an inactive call (follow-up assays come after a bar, where shown).

COc1ccc(S(=O)(=O)Nc2cc3c4c(c2)C(C)C(=O)N4CCC3)cc1OC (configuration not stated)	none
C(=Cc1nc2ccccc2o1)c1ccc2c(c1)OCO2	none (no result: RTF Ca sens inh, cardiac RTF act, ANO1 block, ANO1 activ)
CC1=NN(c2ccccc2)C(=O)/C1=C\C=C1\N(C)c2ccccc2C1(C)C	none | TMEM16A reconf 30% | HEK293 Ca mobil inactive | YFP-HEK293 quench inactive | ClC-1 inh inactive
CC1(C)c2cc(O)ccc2OC1N1CCOCC1 (configuration not stated)	ANO1 block 25 | TMEM16A reconf inactive | HEK293 Ca mobil inactive | YFP-HEK293 quench inactive | ClC-1 inh inactive
O=C1/C(=C/c2cccs2)SC(=S)N1NS(=O)(=O)c1ccccc1	none
COC(=O)C1=C(C)N(CCCC(=O)O)C(=O)NC1c1ccc(-c2ccccc2)cc1 (configuration not stated)	ANO1 block 100 | TMEM16A reconf inactive | HEK293 Ca mobil inactive | YFP-HEK293 quench inactive | ClC-1 inh inactive
COc1ccc2oc(C(=O)N3CCN(S(=O)(=O)c4c(C)c(C)cc(C)c4C)CC3)c(C)c2c1	none (no result: ANO1 block)
CC(Oc1ccc(C(=O)c2ccccc2)cc1)C(=O)Nc1ccc(S(N)(=O)=O)cc1 (configuration not stated)	ANO1 block 100, CRFR2-BP ag 61.2 | TMEM16A reconf 53.5% | HEK293 Ca mobil inactive | YFP-HEK293 quench inactive | ClC-1 inh inactive
CCn1c(SCC(=O)c2[nH]c(C)c(C(C)=O)c2C)nnc1-c1cccs1	ANO1 block 25 | TMEM16A reconf 40% | HEK293 Ca mobil inactive | YFP-HEK293 quench inactive | ClC-1 inh inactive
O=C(NCc1ccco1)c1ccccc1NS(=O)(=O)c1ccc(Cl)s1	ANO1 block 100 | TMEM16A reconf inactive | HEK293 Ca mobil inactive | YFP-HEK293 quench inactive | ClC-1 inh inactive
COc1ccc(CCN2CC(C(=O)NCCN3CCOC3=O)CCC2=O)cc1 (configuration not stated)	none
O=C1S/C(=C/c2ccccc2)C(=O)N1CC(O)Cn1c2ccccc2c2ccccc21 (configuration not stated)	none
CC(OC(=O)c1cc(Br)ccc1O)C(=O)Nc1ccc(S(=O)(=O)N2CCCC2)cc1 (configuration not stated)	ANO1 block 100 | TMEM16A reconf 62% | HEK293 Ca mobil inactive | YFP-HEK293 quench inactive | ClC-1 inh inactive
CN1C(=O)C(C)(C)c2cc(S(=O)(=O)N3CCC(C(=O)NCc4ccccc4Cl)CC3)ccc21	none
Cc1ccc(NC(=O)CNc2cccc(S(=O)(=O)N3CCCCC3)c2)cc1F	ANO1 block 25 | TMEM16A reconf inactive | HEK293 Ca mobil inactive | YFP-HEK293 quench inactive | ClC-1 inh inactive
Cc1nc(C)c(-c2ccc(SCC(=O)Nc3ccc(F)cc3F)nn2)s1	ANO1 block 25 | TMEM16A reconf inactive | HEK293 Ca mobil inactive | YFP-HEK293 quench inactive | ClC-1 inh inactive
Nc1nc2n(n1)C(c1ccccc1)CC(c1ccc(F)cc1)N2 (configuration not stated)	none
Cc1ccc(S(=O)(=O)Nc2ccc(C(=O)NC3CC3)cc2)cc1	none

Screening data: PubChem BioAssay, several laboratories
